The panel holds about 83,000 compounds, 20% with a hit somewhere; the sample as a whole holds those more often.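 The endpoint reported here, percent growth, reads 100 for growth as untreated, 0 for no net growth and -100 for all cells dead.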 Calls of active or inactive are those of the source. Rule for the calls: active = growth percent below 10; inactive = the rest.
Legend:
Assay in all cases: NCI-60 one-dose screen, 48 h (100 = growth as untreated, 0 = no growth, -100 = all killed)
Conditions in all cases: 10 µM unless noted
DU-145 prostate = test system: DU-145 prostate
K-562 leukemia = test system: K-562 leukemia
MALME-3M melanoma = test system: MALME-3M melanoma
MDA-MB-231 breast = test system: MDA-MB-231 breast
RXF 393 renal = test system: RXF 393 renal
SF-268 CNS = test system: SF-268 CNS
SF-295 CNS = test system: SF-295 CNS
SF-539 CNS = test system: SF-539 CNS
UACC-257 melanoma = test system: UACC-257 melanoma
M14 melanoma = test system: M14 melanoma

Measured: growth

COc1cc(/C=C/c2cc(/C=C/c3ccc(O)c(OC)c3)n(-c3ccccc3)n2)ccc1O
active: DU-145 prostate -45.7% | K-562 leukemia -15.5% | MALME-3M melanoma -39% | MDA-MB-231 breast 5.23% | RXF 393 renal -70% | SF-268 CNS -12.5% | SF-295 CNS -71.5% | SF-539 CNS -39.8% | M14 melanoma -56%
inactive: UACC-257 melanoma 16%

O=C1c2ccccc2-c2cn(Cc3ccccc3)c3cccc(c23)C1c1cccnc1 (stereo not given)
inactive: DU-145 prostate 60.7% | K-562 leukemia 26.8% | MALME-3M melanoma 38.9% | MDA-MB-231 breast 52.4% | RXF 393 renal 57.9% | SF-268 CNS 58% | SF-295 CNS 25.9% | SF-539 CNS 54.7% | UACC-257 melanoma 55% | M14 melanoma 48.4%

COc1ccc(-n2ncc3c2ccc2cc(S(=O)(=O)c4ccccc4)c(=O)n(C)c23)cc1
inactive: DU-145 prostate 77.7% | K-562 leukemia 113% | MALME-3M melanoma 88.7% | MDA-MB-231 breast 74% | RXF 393 renal 67.9% | SF-268 CNS 69.2% | SF-295 CNS 96.5% | SF-539 CNS 63.7% | UACC-257 melanoma 92.9% | M14 melanoma 92.8%

C=CC(=O)N1CC2(CC(n3nc(-c4ccc(Oc5ccccc5)cc4)c4c(N)ncnc43)C2)C1
inactive: DU-145 prostate 11% | K-562 leukemia 17.7% | MALME-3M melanoma 12.7% | SF-268 CNS 10.9% | SF-295 CNS 70.4% | SF-539 CNS 10.1% | M14 melanoma 14.8%
active: MDA-MB-231 breast 3.31% | RXF 393 renal -19.4% | UACC-257 melanoma 5.54%

COc1cc(/C=C/C(=O)C(=Cc2ccc(F)c(F)c2)C(=O)/C=C/c2ccc(O)c(OC)c2)ccc1O
inactive: DU-145 prostate 17.3% | K-562 leukemia 13.7% | MALME-3M melanoma 51% | MDA-MB-231 breast 13.1% | SF-268 CNS 20% | SF-295 CNS 53.7% | SF-539 CNS 26.9% | UACC-257 melanoma 47.3%
active: RXF 393 renal -32.5% | M14 melanoma 2.1%

COc1cccc(C2CC(=O)Nc3cc4c(cc32)OCO4)c1OC (stereo not given)
inactive: DU-145 prostate 103% | K-562 leukemia 83.1% | MALME-3M melanoma 93.1% | MDA-MB-231 breast 97.3% | RXF 393 renal 87% | SF-268 CNS 101% | SF-295 CNS 84.9% | SF-539 CNS 88.5% | UACC-257 melanoma 99.4% | M14 melanoma 115%

Fc1c[c-]c(-c2ccccn2)c(F)c1.Fc1c[c-]c(-c2ccccn2)c(F)c1.[Cl][Pt+].[Cl][Pt+].c1ccc([PH+](C[PH+](c2ccccc2)c2ccccc2)c2ccccc2)cc1
inactive: DU-145 prostate 22.8% | K-562 leukemia 10.2% | RXF 393 renal 34% | SF-268 CNS 21.9% | SF-295 CNS 17.3% | SF-539 CNS 29.5% | M14 melanoma 22.7%
active: MALME-3M melanoma -41.2% | MDA-MB-231 breast -15.4% | UACC-257 melanoma -0.265%

Cc1ccc(S(=O)(=O)N2CCc3ccc(O)c4c3C2Cc2ccc3c(c2-4)OCO3)cc1 (stereo not given)
active: MDA-MB-231 breast 6.15% | RXF 393 renal 0.195% | SF-539 CNS 3.96% | M14 melanoma 5.43%
inactive: DU-145 prostate 10.3% | K-562 leukemia 15.1% | MALME-3M melanoma 61.8% | SF-268 CNS 37.2% | SF-295 CNS 14.3% | UACC-257 melanoma 45.6%

COC(=O)c1c2c(c(C)[n+]([O-])c1C)C(=O)C=C(NCc1ccc(F)cc1)C2=O
active: DU-145 prostate -90.6% | K-562 leukemia 1.64% | MALME-3M melanoma -97.8% | MDA-MB-231 breast -29.3% | RXF 393 renal -22.2% | SF-268 CNS -1.99% | SF-295 CNS -80% | SF-539 CNS -91.2% | UACC-257 melanoma -87.2% | M14 melanoma -69.3%

O/N=C/c1cccs1
inactive: DU-145 prostate 116% | K-562 leukemia 87.2% | MALME-3M melanoma 105% | MDA-MB-231 breast 112% | RXF 393 renal 107% | SF-268 CNS 111% | SF-295 CNS 95% | SF-539 CNS 96.9% | UACC-257 melanoma 98.5% | M14 melanoma 105%

CCOC(=O)n1cc(C2=C(c3cn(C)c4ccccc34)COC2=O)c2ccccc21
inactive: MALME-3M melanoma 37.2% | MDA-MB-231 breast 25.5% | RXF 393 renal 19.6% | SF-268 CNS 26% | UACC-257 melanoma 55.1% | M14 melanoma 20.1%
active: DU-145 prostate -14.3% | K-562 leukemia 5.86% | SF-295 CNS 1.58% | SF-539 CNS -16.3%

CCN1C(=O)C2(Nc3ccccc3S2)c2cc(C)ccc21 (stereo not given)
inactive: DU-145 prostate 101% | K-562 leukemia 108% | MALME-3M melanoma 84.1% | MDA-MB-231 breast 105% | RXF 393 renal 93.7% | SF-268 CNS 98.2% | SF-295 CNS 101% | SF-539 CNS 94.4% | UACC-257 melanoma 101% | M14 melanoma 92.6%

COc1ccc(NS(=O)(=O)c2ccc(-c3cnc(C4CC4)o3)cc2)cc1
inactive: DU-145 prostate 81.2% | K-562 leukemia 22.8% | MALME-3M melanoma 58.3% | MDA-MB-231 breast 69.7% | RXF 393 renal 83.9% | SF-268 CNS 73.2% | SF-295 CNS 50% | SF-539 CNS 65.2% | UACC-257 melanoma 72.5% | M14 melanoma 40.9%

Cc1ccc(-c2c3c(N)c4c(nc3nc3c2c(C)nn3-c2ccccc2)CCCC4)cc1
inactive: DU-145 prostate 105% | K-562 leukemia 36.6% | MALME-3M melanoma 107% | MDA-MB-231 breast 97.1% | RXF 393 renal 97% | SF-268 CNS 108% | SF-295 CNS 100% | SF-539 CNS 103% | UACC-257 melanoma 92.2% | M14 melanoma 110%

Cc1nc2nc(C(F)(F)F)[nH]c2nc1C
inactive: DU-145 prostate 115% | K-562 leukemia 92.9% | MALME-3M melanoma 117% | MDA-MB-231 breast 114% | RXF 393 renal 106% | SF-268 CNS 102% | SF-295 CNS 78.6% | SF-539 CNS 120% | UACC-257 melanoma 100% | M14 melanoma 105%

N#Cc1c(-c2cccc(F)c2)cc(-c2ccc(Br)s2)[nH]c1=O
inactive: DU-145 prostate 90.1% | K-562 leukemia 24.5% | MALME-3M melanoma 67.2% | MDA-MB-231 breast 79.7% | RXF 393 renal 87.3% | SF-268 CNS 83.1% | SF-295 CNS 73.4% | SF-539 CNS 83.6% | UACC-257 melanoma 87.4% | M14 melanoma 39.8%

COc1ccccc1CNCCCCCCCCCCCCN1C(=O)c2ccc3c4c(ccc(c24)C1=O)C(=O)N(CCCCCCCCCCCCNCc1ccccc1OC)C3=O
inactive: DU-145 prostate 51.2% | K-562 leukemia 35.2% | MALME-3M melanoma 97.6% | MDA-MB-231 breast 64.1% | SF-268 CNS 69.4% | SF-295 CNS 49.4% | UACC-257 melanoma 113% | M14 melanoma 80.2%
active: RXF 393 renal -69.6% | SF-539 CNS 1.92%

N#CC1=C(N)Oc2cc(N)ccc2C1c1ccc(F)cc1 (stereo not given)
inactive: DU-145 prostate 93.1% | K-562 leukemia 24.8% | MALME-3M melanoma 71.9% | MDA-MB-231 breast 83.4% | RXF 393 renal 74.9% | SF-268 CNS 81.9% | SF-295 CNS 72.2% | SF-539 CNS 83.6% | UACC-257 melanoma 95.6% | M14 melanoma 51.1%

Cc1ccc(S(=O)(=O)N2CCc3ccc(O)c4c3C2CCc2ccccc2-4)cc1 (stereo not given)
inactive: DU-145 prostate 106% | K-562 leukemia 94.1% | MALME-3M melanoma 97.2% | MDA-MB-231 breast 95.2% | RXF 393 renal 117% | SF-268 CNS 97.1% | SF-295 CNS 104% | SF-539 CNS 105% | UACC-257 melanoma 105% | M14 melanoma 98.6%

C=C1CC[C@@H]2[C@@](C)(CCC[C@]2(C)C(=O)O)[C@@H]1CC[C@H](CO)CCO
inactive: DU-145 prostate 112% | K-562 leukemia 106% | MALME-3M melanoma 93.8% | MDA-MB-231 breast 105% | RXF 393 renal 118% | SF-268 CNS 99.8% | SF-295 CNS 103% | SF-539 CNS 105% | UACC-257 melanoma 109% | M14 melanoma 102%

COc1cc(CNCCCN2C(=O)c3ccc4c5c(ccc(c35)C2=O)C(=O)N(CCCNCc2cc(OC)c(OC)c(OC)c2)C4=O)cc(OC)c1OC
active: DU-145 prostate -95.6% | K-562 leukemia 7.69% | MALME-3M melanoma -87.1% | MDA-MB-231 breast -17.5% | RXF 393 renal -95.3% | SF-268 CNS -31.8% | SF-295 CNS -50.3% | SF-539 CNS -86.9% | UACC-257 melanoma -93% | M14 melanoma -89.8%

Nc1cccc2c(=S)c3ccccc3[nH]c12
inactive: DU-145 prostate 113% | K-562 leukemia 91% | MALME-3M melanoma 102% | MDA-MB-231 breast 68.3% | RXF 393 renal 95.1% | SF-268 CNS 92.5% | SF-295 CNS 97.3% | SF-539 CNS 96.9% | UACC-257 melanoma 99% | M14 melanoma 102%

COC(=O)c1c2c(c(C)[n+]([O-])c1C)C(=O)C=C(NCc1cccc(OC)c1)C2=O
active: DU-145 prostate -99.1% | K-562 leukemia -23.6% | MALME-3M melanoma -98.9% | MDA-MB-231 breast -17.4% | RXF 393 renal -46.7% | SF-268 CNS -16.1% | SF-295 CNS -97.5% | SF-539 CNS -92.3% | UACC-257 melanoma -87.1% | M14 melanoma -83.4%

Oc1cccc(Nc2nc(-c3ccccn3)cs2)c1
inactive: DU-145 prostate 122% | K-562 leukemia 93.8% | MALME-3M melanoma 109% | MDA-MB-231 breast 98% | RXF 393 renal 113% | SF-268 CNS 110% | SF-295 CNS 99.4% | SF-539 CNS 98.3% | UACC-257 melanoma 110% | M14 melanoma 111%

c1ccc(-c2n(Cc3ccc4ccccc4c3)c3ccccc3[n+]2Cc2ccc3ccccc3c2)cc1
active: DU-145 prostate 4.24% | K-562 leukemia -35.8% | MALME-3M melanoma -57.5% | MDA-MB-231 breast -49.4% | RXF 393 renal -39.4% | SF-268 CNS -61.9% | SF-295 CNS -47.1% | SF-539 CNS -16.2% | UACC-257 melanoma -21.4% | M14 melanoma -75.8%
